Records with an inconclusive call do not appear. Values without a mark were called inactive. Calls of active or inactive are those of the source. Calls come from the whole dose curve; as a rule, active = well fitted cell-killing curve with a large enough effect in the repeat runs; inconclusive = weak or mixed curves, or effect the other way; inactive = flat fitted curve, though single readings scatter.
experiment: qHTS assay to identify small molecule antagonists of the androgen receptor (AR) signaling pathway using the MDA cell line - cell viability counter screen (AID 743041; note: nearly all actives have a fitted effect of over 45% in size); details: MDA-kb2 viability, CellTiter-Fluor, 16 h, cells co-treated with R1881 androgen agonist; series mostly up to 70.3 µM; viability change, negative = cytotoxic: at the top concentration
From the text: National Center for Advancing Translational Sciences [NCATS]
NIH Chemical Genomics Center [NCGC]
U.S. Environmental Protection Agency [EPA]
National Institutes of Environmental Health Sciences [NIEHS]
National Toxicology Program [NTP]
U.S. Food and Drug Administration [FDA]
Androgen receptor (AR), a nuclear hormone receptor, plays a critical role in AR-dependent prostate cancer and other androgen related diseases. Endocrine disrupting chemicals (EDCs) and their interactions with steroid hormone receptors like AR may cause disruption of normal endocrine function as well as interfere with metabolic homeostasis, reproduction, developmental and behavioral functions. To identify the compounds that inhibit AR signaling, MDA-kb2 AR-luc cell line (from ATCC, deposited by Wilson et al.) was used to screen the Tox21 10K compound library. MDA-kb2 AR-luc cell line is human breast carcinoma cell line that was stably transfected with a luciferase reporter gene under control of the MMTV promoter containing response elements for both androgen receptor (AR) and glucocorticoid receptor (GR). The cytotoxicity of the Tox21 compound library against the MDA-kb2 AR-luc cell line was tested in parallel by measuring the cell viability using CellTiter-Fluor assay (Promega, Madison, WI) in the same wells.
Tox21 Assay Protocol Summary:
MDA-kb2 AR-luc cells were dispensed at 3,000 cells/4 uL/well of culture medium into white wall/solid-bottom 1536-well plates using a Multidrop Combi (ThermoFisher Scientific, Waltham, MA) dispenser. After the assay plates were incubated at a 37C and 0% CO2 for 5 hr, 23 nL of compounds dissolved in DMSO, positive controls or DMSO only was transferred to the assay plate by a Pintool station (Kalypsys, San Diego, CA), followed by addition of 1 uL of agonist (R1881) in culture medium using a Bioraptr Flying Reagent Dispenser (FRD) workstation (Beckman Coulter, Indianapolis, IN, USA). The plates were incubated at a 37C and 0% CO2 for 16 h. After 15.5 h incubation, 1uL of CellTiter-Fluor reagent (Promega) was added using a Bioraptr FRD to each plate for measuring cytotoxicity. The fluorescence intensity was quantified on a ViewLux plate reader (PerkinElmer, Shelton, CT) following 30 min incubation at 37C and 0% CO2.
% is set by controls: 0 for no effect and ±100 for the full control effect.

Compared with `CC(C)Cc1ccc(CC(=O)O)cc1`, `O=C(O)CN1C(=O)c2cccc3cccc(c23)C1=O` is higher in “viability change, negative = cytotoxic” value: -8.21% for the first, 1.01% for the second.

Compared with `CCCCCCC(CO)CCCC` (stereo not given), `CCCCCCCCCCCSCC(=O)O` is lower in “viability change, negative = cytotoxic” value: 3.7% for the first, -0.688% for the second.

Going from `O=C(c1ccccc1)C1CCC1` to `Oc1ccc2c(c1)Cc1ccccc1-2`, the “viability change, negative = cytotoxic” value falls from 3.26% to -6.68%.

First: CCCCOC(=O)CCCCC(=O)OCCCC
Second: CCCCCCC(O)CCCCCCCCCCC(=O)OC (stereo not given)
The “viability change, negative = cytotoxic” value of the first is lower: -3.13% for the first, 5.8% for the second.

Going from `O=S(=O)(O)CO` to `CC(=O)C(=O)CC(C)C`, the “viability change, negative = cytotoxic” value falls from -1.6% to -4.8%.

Compared with `O=C(NS(=O)(=O)/C=C/c1ccccc1)c1ccc(F)cc1Cl`, `O=C(Oc1ccccc1)c1ccc2ccccc2c1O` is higher in “viability change, negative = cytotoxic” value: -0.151% for the first, 5.02% for the second.

First: COC(C)(C)OC
Second: COc1cc(NCc2ccc3nc(N)nc(N)c3c2C)cc(OC)c1OC
The “viability change, negative = cytotoxic” value of the first is higher: 6% for the first, -7.92% for the second.

Going from `O=NN(CCCl)C(=O)NCCCl` to `CCSC(=O)N(CC)CC`, the “viability change, negative = cytotoxic” value rises from 2.68% to 5.16%.

First: COc1ccc(C(=O)NCc2ccc(OCCN(C)C)cc2)cc1OC
Second: COc1ccc(C2C(=O)c3ccccc3C2=O)cc1
The “viability change, negative = cytotoxic” value of the first is higher: 2.44% for the first, 1.46% for the second.

Compared with `Cc1ccc2c(c1)CCCN2`, `Cc1ccc2c(c1[N+](=O)[O-])C(=O)c1ccccc1C2=O` is lower in “viability change, negative = cytotoxic” value: -0.817% for the first, -1.3% for the second.

Going from `CC(=O)OCC1=C(C(=O)O)N2C(=O)[C@@H](NC(=O)CSc3ccncc3)[C@H]2SC1` to `O=C(O)c1cccc(C[C@@H]2COc3ccc(OCc4nc5cc(F)ccc5s4)cc3[C@@H]2O)c1`, the “viability change, negative = cytotoxic” value falls from 0.0503% to -2.34%.

First: CCO[Si](C)(CCCOCC1CO1)OCC (stereo not given)
Second: CCCCC[C@H](O)/C=C/[C@H]1[C@H](O)CC(=O)[C@@H]1C/C=C\CCCC(=O)O
The “viability change, negative = cytotoxic” value of the first is higher: 5.54% for the first, -3.09% for the second.

Compared with `C[C@H](CS)C(=O)N1CCC[C@H]1C(=O)O`, `Cc1cccc(C)c1NC(=O)c1cc(S(N)(=O)=O)c(Cl)cc1O` is lower in “viability change, negative = cytotoxic” value: 9.13% for the first, -2.62% for the second.

Compared with `CSCC[C@H](NC(=O)[C@H](Cc1c[nH]c2ccccc12)NC(=O)CCNC(=O)OC(C)(C)C)C(=O)N[C@@H](CC(=O)O)C(=O)N[C@@H](Cc1ccccc1)C(N)=O`, `C=C(C)C(=O)OCCC(F)(F)C(F)(F)C(F)(F)C(F)(F)C(F)(F)C(F)(F)F` is higher in “viability change, negative = cytotoxic” value: -0.529% for the first, 1.78% for the second.

In the case of `[Cl][Nd]([Cl])[Cl]`, the “viability change, negative = cytotoxic” value is reported as -6.15%.

Going from `CC(=O)C(C)=O` to `NC(=O)c1ccccc1[N+](=O)[O-]`, the “viability change, negative = cytotoxic” value falls from 5.03% [at 95 µM] to -7.94% [at 95 µM].

First: O=C(c1ccccc1)c1ccc(O)cc1
Second: Nc1ccc(F)cc1
The “viability change, negative = cytotoxic” value of the first is higher: 4.54% [at 95 µM] for the first, -22.5% [at 95 µM] for the second.

Going from `O=CNNC=O` to `Cc1ccc(Cl)cc1N`, the “viability change, negative = cytotoxic” value falls from -0.62% [at 95 µM] to -1.6% [at 95 µM].

In the case of `Cc1cccc2sc(N)nc12`, the “viability change, negative = cytotoxic” value is reported as -0.677% [at 95 µM].

For `COc1cc(NC(C)CCCN)c2ncccc2c1` (stereo not given), the “viability change, negative = cytotoxic” value was 0.857% [at 32.5 µM].

In the case of `CC[C@H]1OC(=O)[C@H](C)[C@@H](O[C@H]2C[C@@](C)(OC)[C@@H](O)[C@H](C)O2)[C@H](C)[C@@H](O[C@@H]2O[C@H](C)C[C@H](N(C)C)[C@H]2O)[C@](C)(O)C[C@@H](C)C(=O)[C@H](C)[C@@H](O)[C@]1(C)O`, the Potency is reported as “inactive”.
In the case of `C[C@@H]1[C@H](O)[C@@H](C)/C=C/C=C\C=C\C=C\C=C\C=C\C=C\[C@H](O[C@@H]2O[C@H](C)[C@@H](O)[C@H](N)[C@@H]2O)C[C@@H]2O[C@](O)(C[C@@H](O)C[C@@H](O)[C@H](O)CC[C@@H](O)C[C@@H](O)CC(=O)O[C@H]1C)C[C@H](O)[C@H]2C(=O)O` (stereo in doubt), the Potency is reported as “inactive”.

With `CCCCCCC(O)CCOC(C)=O` (stereo not given) the “viability change, negative = cytotoxic” value was -0.275% [at 260 µM].

Reference: PubChem BioAssay (Tox21)
